# Results as given in PubChem BioAssay AID1403 (National Center for Advancing Translational Sciences (NCATS), 2008).
# Records with an inconclusive call do not appear. The source made the active and inactive calls. The call rests on the fitted dose curve; in most records, active means well fitted curve in the direction sought with a large enough effect in the signal ratio; inconclusive means small, poorly fitted or top-dose-only effect, or a change in a side signal; inactive means no such curve, though single readings can be large or run the other way; the % refers to the signal ratio.
# Target: Follicle-stimulating hormone receptor (Homo sapiens) (UniProt P23945)
# Test: Counterscreen for Agonists of Thyroid Stimulating Hormone Receptor: HTRF Activity in a Follicle Stimulating Hormone Receptor Cell Line
# Details: HEK293-FSHR cells, 30 min; series mostly up to 91.7 µM; activation (cAMP increase): at the top concentration
# Excerpt: NIH Chemical Genomics Center [NCGC] NIH Molecular Libraries Screening Centers Network [MLSCN] MLSCN Grant: 1 X01 MH080680-01 PI Name: Dr. Marvin Gershengorn, NIH NCGC Assay Overview: Confirmation of Thyroid Stimulating Hormone Receptor Agonists TSH is an alpha/beta heterodimeric glycoprotein hormone secreted from the anterior pituitary gland which belongs to the glycoprotein hormone family. The actions of TSH are mediated by a seven-transmembrane receptor, which upon TSH binding couples preferentially to the G-alpha (s) protein (Gs), resulting in activation of adenylate cyclase and increase in cyclic adenosine 3', 5' monophosphate (cAMP). The TSH receptor (THSR) is mainly expressed in thyroid follicular cells and regulates their growth and function. Recombinant TSH is used to activate TSHR in patients with thyroid cancer receiving thyroid hormone suppression therapy and to screen for residual tumor after surgery, but it is expensive and must be administered intramuscularly. An orally active small molecule TSHR agonist would serve as an invaluable research tool for studying TSHR pharmacology and physiology, and would have multiple advantages in therapeutic settings. However, no selective small molecule agonist of the TSH receptor exists, and no small molecule screen for TSHR agonists has ever been reported. In order to confirm specificity of the compounds to the TSHR, a confirmatory assay was conducted on a similar family member, the Follicle Stimulating Hormone (FSH) receptor, transfected into a HEK 293 cell line, using an orthogonal detection technology to measure cAMP stimulation: antibody-based Homogeneous Time Resolved Fluorescence (HTRF).
# NCGC Assay Protocol Summary: Homogeneous Time Resolved Fluorescence (HTRF) cAMP Assay. HEK 293 cells stably transfected with a vector containing the FSH receptor and maintained under hygromycin selection were obtained from the laboratory of Dr. Marvin Gershengorn. Compounds were assayed using a HTRF cAMP detection kit (Cisbio) on the FSH receptor transfected cell line. Briefly, 750 cells were plated in 2.5 ul/well of complete media (DMEM containing 10 % FCS, and 100 uM RO 20-1724) in 1536 well solid bottom white plates and 23 nl/well compound in DMSO solution or controls was added. Following 30 minute incubation at room temperature, 2.5 ul/well of labeled d2 cAMP and 2.5 ul/well of anti-cAMP antibody (both diluted 1:20 in lysis buffer) were added to each well using a flying reagent dispenser (Aurora Discovery, San Diego) . Plates were measured using the Envision plate reader (PerkinElmer, Boston, MA) with excitation at 330 nm and emissions of 615 nm and 660 nm. Keywords: Follicle Stimulating hormone FSH, Thyroid-stimulating hormone TSH, TSHR, TSHR agonist, quantitative high throughput screening, qHTS, HTS, probe identification, CNG, cAMP, cyclic nucleotide gated ion channel PubChem
row,Compound,activation (cAMP increase)
1,NC(=O)c1nsc(C(=O)N(CC(=O)NC2CCCC2)Cc2ccc3c(c2)OCO3)c1N,2.28% (inactive)
2,COc1ccc(C(=O)N(Cc2ccco2)Cc2cccs2)cc1,1.97% (inactive)
3,COc1ccc(C2Nc3ccccc3C(=O)N2Cc2ccco2)cc1COc1c(C)cccc1C (stereo unspecified),2.19% (inactive)
4,NC(=O)c1nsc(C(=O)N(CC(=O)NCc2ccc3c(c2)OCO3)C2CCCCC2)c1N,1.39% (inactive)
5,O=C1C2C3CCCC3=C3CCCC3C2C(=O)N1c1ccc(F)cc1 (stereo unspecified),1.1% (inactive)
6,O=C(COC(=O)C12CC3CC(CC(Br)(C3)C1)C2)NCc1ccco1,2.19% (inactive)
7,O=C1C2C3CCCC3=C3CCCC3C2C(=O)N1c1ccccc1Cl (stereo unspecified),1.16% (inactive)
8,Cc1sc2ncn(/N=C/c3cn(-c4ccccc4)nc3-c3ccccc3)c(=O)c2c1C,2.19% (inactive)
9,NC(=O)c1nsc(C(=O)N(CC(=O)NCc2ccc3c(c2)OCO3)C2CCCC2)c1N,2.69% (inactive)
10,COc1ccc(C2Nc3ccccc3C(=O)N2Cc2ccco2)cc1COc1ccc(NC(C)=O)cc1 (stereo unspecified),2.5% (inactive)
11,COc1ccc(C(=O)N(Cc2ccco2)Cc2cccs2)c(OC)c1,2.98% (inactive)
12,O=C1C2C3CCCC3=C3CCCC3C2C(=O)N1c1ccc(Cl)cc1 (stereo unspecified),1.86% (inactive)
13,Cc1nn(-c2ccccc2)c(N2CCCC2)c1/C=N/n1cnc2scc(-c3ccccc3)c2c1=O,1.54% (inactive)
14,O=C(COC(=O)C12CC3CC(CC(O)(C3)C1)C2)NCc1ccco1,1.41% (inactive)
15,CC(NC(=O)COC(=O)c1ccco1)C12CC3CC(CC(C3)C1)C2 (stereo unspecified),2.3% (inactive)
16,O=C(COC(=O)C12CC3CC(CC(Cl)(C3)C1)C2)NCc1ccco1,3% (inactive)
17,O=C1CC(c2ccccc2)CC2=C1C(c1ccco1)n1nc(C(F)(F)F)nc1N2 (stereo unspecified),2.73% (inactive)
18,CCn1c(=O)c(C(=O)CN2CCCc3ccccc32)c(N)n(Cc2ccccc2)c1=O,2.04% (inactive)
19,COc1ccc(C2Nc3ccccc3C(=O)N2Cc2ccco2)cc1COc1ccc([N+](=O)[O-])cc1 (stereo unspecified),1.48% (inactive)
20,O=c1c2c(-c3ccccc3)csc2ncn1/N=C/c1cn(-c2ccccc2)nc1-c1cccs1,1.77% (inactive)
21,COc1ccc(C(=O)N(Cc2ccco2)Cc2cccs2)c(O)c1,2.03% (inactive)
22,O=C(COC(=O)C12CC3CC(CC(C3)C1)C2)NCC1CCCO1 (stereo unspecified),2.33% (inactive)
23,COc1cc(OC)c(C(=O)N(Cc2ccco2)Cc2cccs2)cc1OC,1.54% (inactive)
24,O=C1C2C3CCCC3=C3CCCC3C2C(=O)N1c1cccc(Cl)c1 (stereo unspecified),1.12% (inactive)
25,COc1ccc(C2Nc3cccc(O)c3C(=O)N2Cc2ccccc2)cc1COc1ccc(NC(C)=O)cc1 (stereo unspecified),2.5% (inactive)
26,O=C(COC(=O)C12CC3CC(CC(C3)C1)C2)NCc1ccco1,1.72% (inactive)
